# Source: PubChem BioAssay
# Records with an inconclusive call do not appear. Activity calls are given as the source filed them.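 Rule for the calls, unless noted: active = binding below the plate cutoff, the plate median minus 3 SD, with a reading above zero; inconclusive = below the plate cutoff but reading exactly zero; inactive = the rest.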
# How the values were obtained:
# [1] = rapamycin-like changes in RPL19A-GFP expression – cell-based, S. cerevisiae, multiplex flow cytometry, primary screen (AID 1862; in the data active = percent of DMSO control GFP below about 86%;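 note: lower values mimic rapamycin by blocking the RPL19A rise seen in DMSO cells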); details: S. cerevisiae RPL19A-GFP strain, flow cytometry fluorescence, 3 h; at 10 µM; stronger effect = lower value
# [2] = TOR pathway GLN3 branch reporter MEP2-GFP changes – S. cerevisiae, multiplex flow cytometry, primary screen (AID 1867;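 active = GFP response, as percent of the DMSO control, above the screen-wide mean plus 3 SD, about 139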;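 note: median GFP channel fluorescence of barcode-gated MEP2-GFP cells measured by flow cytometry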); details: S. cerevisiae MEP2-GFP strain, 3 h, at 10 µM, stronger effect = higher value, 100% means same as DMSO wells
# [3] = TOR pathway RTG branch CIT2 reporter changes – S. cerevisiae, GFP fusion, multiplex flow cytometry, primary screen (AID 1870;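 active = percent response above a set limit, the screen-wide mean plus 3 SD, cut at about 130% in these data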;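 note: barcoded CIT2-GFP strain pooled with four other GFP strains with rapamycin as positive control; median GFP fluorescence per well over plate mean of DMSO wells so 100% = DMSO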); details: S. cerevisiae CIT2-GFP expression, 3 h, at 10 µM, stronger effect = higher value
# [4] = TOR pathway LAP4-GFP level changes – S. cerevisiae, multiplex flow cytometry, primary screen (AID 1873;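 active = GFP signal, as percent of the solvent control, above the screen mean plus 3 SD, about 149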); details: S. cerevisiae LAP4-GFP expression, 3 h, at 10 µM, stronger effect = higher value
# [5] = yeast AGP1-GFP level changes, GLN3 branch – cell-based, multiplex flow cytometry, S. cerevisiae, primary screen (AID 1887;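 active = GFP signal above the screen-wide mean plus 3 SD, that is over about 124.5% of the solvent control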;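 note: AGP1-GFP fusion strain of S. cerevisiae within a five-strain barcoded multiplex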); details: 3 h, at 10 µM, stronger effect = higher value
# [6] = reduced mouse 2C T cell binding to pMHC/ICAM-1 vesicles – MLPCN validation set, flow cytometry, LFA-1/ICAM-1 modulator project, pilot screen (AID 2523;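 active = response below a set limit, under 55% cells CD8-positive and vesicle-bound, and CD8 cells' 90th-percentile brightness under 279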;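 for vesicle binding response: mean PE anti-B7-1 fluorescence of CD8+ cells relative to row control; 100% = QL9-loaded vesicles with DMSO vehicle in the same plate row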); details: 2C mouse CD8+ T cells, at 7 µM, stronger effect = lower value; double positive events: measured here: CD8+/vesicle+ event percentage
# [7] = target: Integrin beta-1 (Homo sapiens) + Integrin alpha-4 (Homo sapiens) (UniProt P13612+P05556); test: alpha4beta1 integrin LIBS antibody binding reduction – U937 cells, HUTS-21 mAb, flow cytometry, validation set, VLA-4 allosteric modulator project, pilot screen (AID 2674;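 active = inhibition above 50%, about 3 SD of the validation set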;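 note: antibody binding induced by the VLA-4 ligand LDV present at three times its Kd; 0% = LDV ligand with antibody and no compound and 100% = antibody without LDV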); details: HUTS-21 LIBS mAb binding, at 6.7 µM, stronger effect = higher value, binding induced by LDV ligand
# Integrin beta-1 (Homo sapiens) + Integrin alpha-4 (Homo sapiens), sequence (P05556 whole entry, looked up): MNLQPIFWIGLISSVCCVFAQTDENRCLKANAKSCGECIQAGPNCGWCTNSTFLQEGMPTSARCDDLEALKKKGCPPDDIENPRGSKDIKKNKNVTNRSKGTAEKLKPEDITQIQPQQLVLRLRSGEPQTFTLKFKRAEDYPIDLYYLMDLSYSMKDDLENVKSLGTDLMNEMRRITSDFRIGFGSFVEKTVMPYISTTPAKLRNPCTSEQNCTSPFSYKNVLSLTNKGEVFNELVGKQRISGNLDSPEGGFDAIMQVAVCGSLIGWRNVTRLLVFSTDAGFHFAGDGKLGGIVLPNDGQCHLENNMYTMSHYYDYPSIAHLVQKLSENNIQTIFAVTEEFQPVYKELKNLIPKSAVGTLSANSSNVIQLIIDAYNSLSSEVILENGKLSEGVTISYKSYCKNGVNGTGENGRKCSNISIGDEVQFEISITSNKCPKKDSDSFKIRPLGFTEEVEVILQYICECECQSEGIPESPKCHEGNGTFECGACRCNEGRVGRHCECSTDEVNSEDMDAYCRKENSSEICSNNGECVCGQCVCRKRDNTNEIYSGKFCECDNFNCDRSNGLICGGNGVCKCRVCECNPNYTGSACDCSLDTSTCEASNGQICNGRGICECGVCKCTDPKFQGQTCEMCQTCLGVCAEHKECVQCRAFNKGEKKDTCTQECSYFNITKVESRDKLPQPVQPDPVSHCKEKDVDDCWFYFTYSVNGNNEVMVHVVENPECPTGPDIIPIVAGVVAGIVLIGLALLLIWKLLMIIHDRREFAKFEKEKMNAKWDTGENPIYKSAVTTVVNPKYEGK
# Integrin beta-1 (Homo sapiens) + Integrin alpha-4 (Homo sapiens), sequence (P13612 whole entry, looked up): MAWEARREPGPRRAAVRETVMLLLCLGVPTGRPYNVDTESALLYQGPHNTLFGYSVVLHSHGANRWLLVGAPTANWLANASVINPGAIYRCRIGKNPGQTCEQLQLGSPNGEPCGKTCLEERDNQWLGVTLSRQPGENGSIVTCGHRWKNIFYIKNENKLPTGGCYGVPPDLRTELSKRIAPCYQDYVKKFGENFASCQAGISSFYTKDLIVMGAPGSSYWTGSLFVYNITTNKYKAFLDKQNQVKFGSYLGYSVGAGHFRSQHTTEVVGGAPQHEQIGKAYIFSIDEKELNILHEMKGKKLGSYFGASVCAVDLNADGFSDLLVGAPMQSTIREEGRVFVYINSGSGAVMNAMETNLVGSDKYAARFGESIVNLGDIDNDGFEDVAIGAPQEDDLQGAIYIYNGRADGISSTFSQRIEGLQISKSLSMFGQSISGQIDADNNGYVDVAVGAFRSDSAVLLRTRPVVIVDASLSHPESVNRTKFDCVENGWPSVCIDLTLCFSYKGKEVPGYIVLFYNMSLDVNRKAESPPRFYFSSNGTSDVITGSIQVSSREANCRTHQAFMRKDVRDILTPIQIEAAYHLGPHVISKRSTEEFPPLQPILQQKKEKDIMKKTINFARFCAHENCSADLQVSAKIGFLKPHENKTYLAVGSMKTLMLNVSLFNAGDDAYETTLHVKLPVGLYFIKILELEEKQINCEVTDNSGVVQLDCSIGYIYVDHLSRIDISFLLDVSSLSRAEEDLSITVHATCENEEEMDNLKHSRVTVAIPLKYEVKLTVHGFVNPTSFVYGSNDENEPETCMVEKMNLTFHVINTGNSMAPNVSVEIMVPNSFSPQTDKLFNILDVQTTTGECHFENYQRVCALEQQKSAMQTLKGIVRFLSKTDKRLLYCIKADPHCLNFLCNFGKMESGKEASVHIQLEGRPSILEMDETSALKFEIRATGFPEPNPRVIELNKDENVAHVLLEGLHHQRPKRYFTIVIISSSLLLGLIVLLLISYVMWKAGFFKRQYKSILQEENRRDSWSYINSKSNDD
# [8] = calorie-restriction mimetic ROS inhibitors, yeast – validation compound set, pilot screen (AID 2706;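 active = superoxide response below 65% of plate, a cut near 3 SD across the whole screen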;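 note: yeast exposed to compound for one week at 30 degrees C before staining; 100% = mean of all compound wells on the same plate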); details: S. cerevisiae aging, superoxide DHE fluorescence; at 10 µM; stronger effect = lower value
# [9] = target: Beta-adrenergic receptor kinase 1 (Homo sapiens) (UniProt P25098); test: GRK2 binders displacing RNA aptamer, biochemical, validation, human GRK2, bead flow cytometry (AID 488806;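 active = aptamer binding inhibition above 30%, about 3 SD of noise from non-fluorescent compounds; inactive = inhibition at or below 30%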); details: bead-bound GRK2, FAM-aptamer displacement, at 10 µM, stronger effect = higher value
# Beta-adrenergic receptor kinase 1 (Homo sapiens), sequence (P25098 whole entry, looked up): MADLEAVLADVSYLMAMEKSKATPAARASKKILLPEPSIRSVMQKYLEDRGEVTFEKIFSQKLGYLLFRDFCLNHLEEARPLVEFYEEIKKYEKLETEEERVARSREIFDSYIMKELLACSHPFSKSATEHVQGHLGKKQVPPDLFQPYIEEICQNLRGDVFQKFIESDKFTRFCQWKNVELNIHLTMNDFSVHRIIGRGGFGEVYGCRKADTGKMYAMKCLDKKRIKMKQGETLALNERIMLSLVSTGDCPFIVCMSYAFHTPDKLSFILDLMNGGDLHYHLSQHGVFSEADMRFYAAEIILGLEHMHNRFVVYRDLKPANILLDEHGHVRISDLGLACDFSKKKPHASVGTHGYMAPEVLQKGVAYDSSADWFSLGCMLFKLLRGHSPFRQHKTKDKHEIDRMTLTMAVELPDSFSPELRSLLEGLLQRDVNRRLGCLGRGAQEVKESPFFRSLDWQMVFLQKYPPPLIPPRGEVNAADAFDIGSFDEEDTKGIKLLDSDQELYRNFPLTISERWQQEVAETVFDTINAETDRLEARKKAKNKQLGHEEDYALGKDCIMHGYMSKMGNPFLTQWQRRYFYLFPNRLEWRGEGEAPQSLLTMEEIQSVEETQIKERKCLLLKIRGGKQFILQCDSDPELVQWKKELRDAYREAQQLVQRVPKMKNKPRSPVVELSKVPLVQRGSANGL
# [10] = target: Beta-2 adrenergic receptor (Homo sapiens) (UniProt P07550); test: agonist-induced loss of surface beta2AR – cell-based, FAP fluorogen, flow cytometry, validation set, pilot screen (AID 504459;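 active = percent response above 42, roughly 3 SD of non-fluorescent test compounds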;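 note: agonist-driven loss of surface beta2AR via internalization measured by FAP dye flow cytometry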); details: Am2.2-beta2AR cells, at 10 µM, stronger effect = higher value
# Beta-2 adrenergic receptor (Homo sapiens), sequence (P07550 whole entry, looked up): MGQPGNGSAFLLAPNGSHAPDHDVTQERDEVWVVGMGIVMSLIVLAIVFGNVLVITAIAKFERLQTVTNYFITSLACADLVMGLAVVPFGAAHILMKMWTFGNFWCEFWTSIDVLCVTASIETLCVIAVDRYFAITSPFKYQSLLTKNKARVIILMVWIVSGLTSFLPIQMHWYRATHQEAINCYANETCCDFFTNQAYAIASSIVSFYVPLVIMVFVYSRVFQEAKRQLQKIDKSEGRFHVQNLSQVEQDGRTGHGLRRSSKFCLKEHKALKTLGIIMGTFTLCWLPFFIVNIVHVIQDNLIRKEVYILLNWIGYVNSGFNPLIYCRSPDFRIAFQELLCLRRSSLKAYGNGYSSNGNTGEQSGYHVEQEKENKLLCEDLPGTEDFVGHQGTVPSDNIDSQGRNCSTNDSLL
# [11] = target: AP-2 complex subunit beta (Homo sapiens) (UniProt P63010); test: beta-arrestin/AP2 interaction blockers – biochemical, validation set, GST-AP2 beads, flow cytometry, pilot screen (AID 504541;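 active = inhibition above 54%, about 3 SD of non-fluorescent compounds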;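 note: AP2 carries R879A mutation and is captured from E. coli lysate; bead-bound FITC arrestin peptide fluorescence measuring arrestin peptide binding to AP2; 0% = DMSO wells and 100% = excess unlabeled arrestin peptide control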); details: FITC arrestin peptide, at 10 µM, stronger effect = higher value, AP2 beta2 appendage fragment, R879A mutant
# AP-2 complex subunit beta (Homo sapiens), sequence (P63010 whole entry, looked up, the tested form may be a part, one chain of several): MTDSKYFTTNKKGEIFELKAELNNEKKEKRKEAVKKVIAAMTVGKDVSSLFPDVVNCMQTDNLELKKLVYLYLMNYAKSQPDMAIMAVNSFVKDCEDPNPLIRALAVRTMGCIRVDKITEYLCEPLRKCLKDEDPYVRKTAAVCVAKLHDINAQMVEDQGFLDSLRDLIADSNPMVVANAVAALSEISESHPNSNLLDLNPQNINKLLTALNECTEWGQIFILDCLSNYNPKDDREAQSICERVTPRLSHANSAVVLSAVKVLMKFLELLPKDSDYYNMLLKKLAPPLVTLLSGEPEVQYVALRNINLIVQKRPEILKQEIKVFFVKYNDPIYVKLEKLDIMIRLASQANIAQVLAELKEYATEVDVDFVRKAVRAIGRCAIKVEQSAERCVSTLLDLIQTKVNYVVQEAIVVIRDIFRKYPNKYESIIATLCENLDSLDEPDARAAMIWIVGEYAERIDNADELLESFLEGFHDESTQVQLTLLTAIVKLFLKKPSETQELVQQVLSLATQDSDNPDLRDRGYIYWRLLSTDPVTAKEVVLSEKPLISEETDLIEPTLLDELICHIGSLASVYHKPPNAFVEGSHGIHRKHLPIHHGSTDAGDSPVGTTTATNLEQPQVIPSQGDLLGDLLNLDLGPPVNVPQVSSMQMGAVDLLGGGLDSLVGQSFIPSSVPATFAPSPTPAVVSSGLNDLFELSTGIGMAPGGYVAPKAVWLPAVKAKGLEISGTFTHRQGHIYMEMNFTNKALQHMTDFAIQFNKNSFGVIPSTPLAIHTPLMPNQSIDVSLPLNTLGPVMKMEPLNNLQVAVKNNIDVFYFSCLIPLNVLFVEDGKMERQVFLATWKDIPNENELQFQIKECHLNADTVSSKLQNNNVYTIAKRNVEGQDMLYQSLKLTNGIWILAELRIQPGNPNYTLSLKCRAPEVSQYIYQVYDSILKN
# [12] = cytosolic pH regulators acting via V-ATPase – S. cerevisiae, pHLuorin, HTS validation (AID 504600; in the data active = response above about 15%;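 note: plate controls were DMSO for no effect and reference compound for full effect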); details: V-ATPase proton transport, at 10 µM, stronger effect = higher value
# [13] = tested on: anti-desmoglein-3 scFv antibody binding to human DSG3; test: blockers of pathogenic pemphigus antibody–desmoglein-3 binding – biochemical, validation compound set, bead-based, flow cytometry, pilot screen (AID 588368); details: Protein G beads, DSG3-Fc, scFv-GFP binding, at 10 µM, stronger effect = lower value;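 note: signal is the median channel fluorescence of bead-bound GFP antibody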
# [14] = Nile Red efflux blockade in pump-expressing yeast – validation compound set, multiplex, phenotypic, pilot screen (AID 588506;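 active = efflux inhibition above 0.42, the validation set average plus 4 SD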;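 note: Nile Red retained in cells so higher fluorescence means more efflux inhibition; 0 = negative control wells and 1 = enniatin B 25 µM full block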); details: S. cerevisiae pump-expressing triplex, Nile Red efflux flow cytometry; at 10 µM; stronger effect = higher value; the pumps come from Candida albicans
# [15] = target: ATP-binding cassette sub-family B member 6 (Homo sapiens) (UniProt Q9NP58); test: blockers of ABCB6-driven porphyrin uptake – K562-ABCB6 cells, flow cytometry, validation set, pilot screen (AID 588550;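 active = inhibition above the screen-wide mean plus 3 SD, about 51%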;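 note: 0% = DMSO wells and 100% = benzethonium chloride 70 µM positive control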); details: K562-ABCB6 porphyrin accumulation, 1 h, at 10 µM, stronger effect = higher value
# ATP-binding cassette sub-family B member 6 (Homo sapiens), sequence (Q9NP58 whole entry, looked up): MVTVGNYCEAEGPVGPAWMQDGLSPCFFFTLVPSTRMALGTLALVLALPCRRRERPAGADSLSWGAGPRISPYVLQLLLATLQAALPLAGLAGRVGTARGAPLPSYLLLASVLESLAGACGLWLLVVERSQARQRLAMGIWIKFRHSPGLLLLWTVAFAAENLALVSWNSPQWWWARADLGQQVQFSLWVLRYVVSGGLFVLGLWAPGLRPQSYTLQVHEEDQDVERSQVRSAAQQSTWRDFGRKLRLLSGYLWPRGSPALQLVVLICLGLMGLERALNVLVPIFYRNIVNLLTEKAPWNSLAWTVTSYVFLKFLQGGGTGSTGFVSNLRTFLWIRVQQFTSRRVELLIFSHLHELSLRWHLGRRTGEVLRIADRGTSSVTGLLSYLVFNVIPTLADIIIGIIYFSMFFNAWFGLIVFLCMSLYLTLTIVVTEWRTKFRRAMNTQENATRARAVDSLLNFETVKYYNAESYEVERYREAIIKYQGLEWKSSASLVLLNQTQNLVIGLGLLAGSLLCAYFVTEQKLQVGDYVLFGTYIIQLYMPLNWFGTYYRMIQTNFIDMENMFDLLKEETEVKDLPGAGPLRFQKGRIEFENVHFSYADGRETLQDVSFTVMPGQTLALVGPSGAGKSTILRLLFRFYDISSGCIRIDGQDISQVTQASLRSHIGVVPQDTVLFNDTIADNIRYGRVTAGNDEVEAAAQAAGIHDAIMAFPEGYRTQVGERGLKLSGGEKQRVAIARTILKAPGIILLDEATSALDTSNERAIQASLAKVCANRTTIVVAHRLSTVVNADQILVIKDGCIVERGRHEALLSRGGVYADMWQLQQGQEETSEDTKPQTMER
# [16] = AML differentiation inducers, ER-HoxA9 marrow cells – cell-based, GFP/MAC1 double positive, flow cytometry, validation set, primary screen (AID 588685;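 active = differentiation response of at least 50%, scaled between solvent and reference control, from cells with both markers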;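 note: compound exposure lasts four days before antibody staining and flow analysis; 0% = DMSO wells and 100% = 5 µM fulvestrant positive control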); details: stronger effect = higher value, normalized: vehicle 0, fulvestrant 100
SMILES,percent of DMSO control GFP [1],GFP response vs DMSO [2],percent response of DMSO control [3],GFP response vs DMSO [4],"GFP response, % of DMSO [5]",double positive events [6] [%],vesicle binding response [6],inhibition [7],superoxide response (% of plate) [8],aptamer binding inhibition [9],response [10],inhibition [11],response [12],binding (% of control) [13],efflux inhibition (fraction of control) [14],inhibition [15],differentiation response [16]
NC(=O)[C@@H]1[C@@H]2C(=O)N(c3ccc(F)cc3)C(=O)[C@@H]2[C@H]2C=Cc3ccccc3N21,104% (inactive),105% (inactive),112% (inactive),100% (inactive),102% (inactive),63,126% (inactive),-80.5% (inactive),103% (inactive),6% (inactive),4.67% (inactive),-25.9% (inactive),-0.45% (inactive),104% (inactive),-0.12 (inactive),-37% (inactive),3.45% (inactive)
COCCCN1C(=O)/C(=C\c2cccs2)C(C(=O)OC)=C1C,99.9% (inactive),106% (inactive),92.9% (inactive),120% (inactive),99.4% (inactive),57.8,4220% (inactive),6.4% (inactive),113% (inactive),2% (inactive),-6.32% (inactive),-12% (inactive),10.8% (inactive),102% (inactive),-0.06 (inactive),5% (inactive),-20% (inactive)
CCN1C(=O)C(CC(=O)Nc2ccc(F)cc2)N(Cc2ccco2)C1=S (stereo not drawn),99% (inactive),102% (inactive),95.1% (inactive),106% (inactive),114% (inactive),62.4,194% (inactive),15.1% (inactive),107% (inactive),5% (inactive),-17.8% (inactive),-8.85% (inactive),1.67% (inactive),99.9% (inactive),-0.04 (inactive),7% (inactive),18.7% (inactive)
COC(=O)c1sccc1NC(=O)Nc1ccccc1F,100% (inactive),103% (inactive),105% (inactive),88.2% (inactive),101% (inactive),69.3,197% (inactive),5.61% (inactive),93.7% (inactive),-3% (inactive),2% (inactive),-3.3% (inactive),-6.01% (inactive),103% (inactive),-0.28 (inactive),23% (inactive),7.13% (inactive)
O=C(O)/C=C/c1cccc(OCc2ccccc2)c1,93.8% (inactive),105% (inactive),93.4% (inactive),123% (inactive),82.2% (inactive),58.1,131% (inactive),5.61% (inactive),104% (inactive),3% (inactive),4.34% (inactive),13.5% (inactive),-4.03% (inactive),94.3% (inactive),-0.24 (inactive),8% (inactive),-8.96% (inactive)
COc1ccc2c(c1OC)C(=O)N1C2SC[C@H]1C(=O)NC1CC(C)(C)NC(C)(C)C1 (stereo partly drawn),99.8% (inactive),133% (inactive),111% (inactive),84.7% (inactive),93.1% (inactive),48.3,17.2% (active),1.61% (inactive),91.6% (inactive),6% (inactive),3.43% (inactive),39.2% (inactive),-0.76% (inactive),103% (inactive),0.09 (inactive),1% (inactive),30.3% (inactive)
COc1ccc(CCN2C(=O)CSC2c2ccc(OC)c(OC)c2)cc1OC (stereo not drawn),102% (inactive),118% (inactive),87.2% (inactive),104% (inactive),95.7% (inactive),63.2,184% (inactive),9.13% (inactive),104% (inactive),2% (inactive),-12.9% (inactive),8.66% (inactive),-1.47% (inactive),100% (inactive),0.05 (inactive),1% (inactive),21.6% (inactive)
COc1ccc(NC(=O)CC2C(=O)N(C)C(=S)N2Cc2ccncc2)cc1 (stereo not drawn),88% (inactive),123% (inactive),97.9% (inactive),75.4% (inactive),88.2% (inactive),54.8,194% (inactive),5.49% (inactive),105% (inactive),0% (inactive),-1.13% (inactive),0.05% (inactive),-1.16% (inactive),100% (inactive),0.01 (inactive),8% (inactive),1.64% (inactive)
O=C(NC(Nc1ccccn1)C(Cl)(Cl)Cl)c1ccccc1 (stereo not drawn),100% (inactive),102% (inactive),103% (inactive),103% (inactive),102% (inactive),58.7,157% (inactive),-13.2% (inactive),91.6% (inactive),-1% (inactive),1.87% (inactive),-6.1% (inactive),-1.51% (inactive),99.8% (inactive),0.25 (inactive),-8% (inactive),-10.4% (inactive)
CSCC[C@H](NC(=O)NC1CCCC1)C(=O)O,89.8% (inactive),113% (inactive),99.2% (inactive),75.4% (inactive),89.6% (inactive),70.2,233% (inactive),8.4% (inactive),113% (inactive),3% (inactive),-7.36% (inactive),-9.17% (inactive),1.23% (inactive),101% (inactive),0.34 (inactive),13% (inactive),0.82% (inactive)
COc1ccc2[nH]cc(C3N4CC5(C)CN3CC(C)(C4)C5=O)c2c1 (stereo not drawn),103% (inactive),103% (inactive),107% (inactive),103% (inactive),107% (inactive),59.2,138% (inactive),9.63% (inactive),105% (inactive),-2% (inactive),-5.37% (inactive),10.8% (inactive),1.5% (inactive),101% (inactive),-0.08 (inactive),2% (inactive),-11.9% (inactive)
Nc1nc(SCc2ccc([N+](=O)[O-])cc2)c2ncn(C3OC(CO)C(O)C3O)c2n1 (stereo not drawn),108% (inactive),99.7% (inactive),106% (inactive),100% (inactive),107% (inactive),63.2,169% (inactive),8.29% (inactive),105% (inactive),0% (inactive),-15.6% (inactive),14.6% (inactive),0.04% (inactive),98.1% (inactive),-0.07 (inactive),2% (inactive),-7.5% (inactive)
CC(C)(C)OC(=O)N1CC(O)CC1C(=O)OCC(=O)c1ccc(Cl)cc1 (stereo not drawn),105% (inactive),98.3% (inactive),113% (inactive),90.7% (inactive),105% (inactive),61.3,222% (inactive),2.66% (inactive),105% (inactive),0% (inactive),-16.2% (inactive),-13.3% (inactive),2.73% (inactive),98.2% (inactive),0.14 (inactive),-6% (inactive),8.06% (inactive)
CCN(CC)CCOC(=O)C(c1ccccc1)c1ccccc1,102% (inactive),108% (inactive),91.9% (inactive),90.1% (inactive),95.6% (inactive),59.4,91.8% (inactive),-4.6% (inactive),105% (inactive),3% (inactive),2.02% (inactive),59.1% (active),-3.97% (inactive),99% (inactive),0.3 (inactive),6% (inactive),37.4% (inactive)
COc1ccc(-n2cc(CNCc3cccnc3)c(-c3cccc(F)c3)n2)cc1,105% (inactive),97.2% (inactive),115% (inactive),110% (inactive),99.1% (inactive),64.8,314% (inactive),-4.6% (inactive),89.3% (inactive),0% (inactive),-13.2% (inactive),-5.67% (inactive),-0.1% (inactive),104% (inactive),-0.26 (inactive),20% (inactive),4.15% (inactive)
CCc1ccc(/C=C2\Oc3cc(OC(=O)N4CCOCC4)ccc3C2=O)cc1,98.7% (inactive),99.6% (inactive),83.4% (inactive),125% (inactive),79.8% (inactive),64.9,164% (inactive),11.7% (inactive),173% (inactive),4% (inactive),-17.4% (inactive),-5.57% (inactive),1.83% (inactive),99.3% (inactive),0.29 (inactive),0% (inactive),6.83% (inactive)
CN(C)[C@@H]1C(=O)C(C(=O)NCN2CCCC2)=C(O)[C@@]2(O)C(=O)C3=C(O)c4c(O)cccc4[C@@](C)(O)C3CC12 (stereo partly drawn),103% (inactive),119% (inactive),112% (inactive),95.7% (inactive),93.3% (inactive),59,145% (inactive),-45.9% (inactive),107% (inactive),92% (active),12.3% (inactive),94.1% (active),-6.79% (inactive),30.6% (active),-0.06 (inactive),8% (inactive),19.6% (inactive)
Cc1cn([C@H]2C[C@H](N=[N+]=[N-])[C@@H](CO)O2)c(=O)[nH]c1=O,94.2% (inactive),138% (inactive),110% (inactive),82.5% (inactive),95.9% (inactive),61.7,179% (inactive),16.2% (inactive),88.8% (inactive),6% (inactive),2.53% (inactive),-5.32% (inactive),9.2% (inactive),103% (inactive),0.05 (inactive),13% (inactive),14.7% (inactive)
CC(C)CN1CCN(Cc2ccc3ncccc3c2)CC1CCO (stereo not drawn),103% (inactive),96.2% (inactive),118% (inactive),84.8% (inactive),103% (inactive),62,290% (inactive),4.73% (inactive),95% (inactive),-1% (inactive),-8.31% (inactive),-6.16% (inactive),1.7% (inactive),103% (inactive),0.24 (inactive),-9% (inactive),6.11% (inactive)
